# Reference: publication PMC5540273 (PLoS ONE, 2017)
# Tested on: TBK1
# Details: concentration: 1 μM, replicates: in singlicate; n = 1
# 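Also: KINOMEscan kinase panel screen.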
row,Compound,%Inh [%]
1,c1ccc(-c2cnc3nccnn23)cc1 [AH20685],0
2,C[C@@H](Oc1cc(-n2cnc3cc(-c4ccnc(NCCS(C)(=O)=O)c4)ccc32)sc1C(N)=O)c1ccccc1Cl [GSK907232],5
3,COc1cc(Nc2ncc3c(C)nc(-c4cc5ccccc5[nH]4)n3n2)cc(OC)c1OC [GW869516],58
4,Cl.c1ccc(-c2ccc3c(Nc4ccc5[nH]ncc5c4)ccnc3c2)nc1 [GW440137],21
5,Cl.c1ccc(-c2ccc3c(Nc4ccc5[nH]ccc5c4)ccnc3c2)nc1 [GW440138],12
6,Cl.NC(=O)c1cccc(Nc2nccc(Nc3ccc(Oc4c(Cl)cccc4Cl)c(Cl)c3)n2)c1 [GW659009],0
7,O=C(Nc1ccccc1F)NC1CCN(c2ccnc(Nc3ccc(F)cc3)n2)CC1 [GSK1379800],8
8,COc1ccc(-c2coc3ccc(-c4nnc(SCc5ccc(OC)c(C(F)(F)F)c5)o4)cc23)cc1,11
9,Clc1ccc(-c2nn3ncccc3c2-c2ccnc(Nc3ccc4c(c3)OCCO4)n2)cc1 [GW829116],19
10,CC(C)c1nc(-c2cccc(NS(=O)(=O)c3c(F)cccc3F)c2F)c(-c2ccnc(Nc3ccc(N4CCOCC4)nc3)n2)s1 [GSK2008607],51
11,C[C@@H]1CC[C@@H](C(=O)Nc2ccccc2)CN1c1cc(-c2ccc3c(N)n[nH]c3c2)nc(N)n1 [GSK2286062],17
12,COc1ccc(CNC(=O)NC2CCN(c3ccnc(Nc4ccc(F)cc4)n3)CC2)cc1 [GSK1379788],2

# Tested on: TEC
# Details: concentration: 1 μM, replicates: in singlicate; n = 1
row,Compound,%Inh [%]
1,c1ccc(Oc2ccc(Nc3ccnc4cc(-c5ccc(CNCCN6CCOCC6)o5)ccc34)cc2)nc1 [GW567145],39
2,Cn1cc(-c2[nH]c3cc(NC(=O)[C@H](N)C4CCCCC4)cc4c3c2C=NNC4=O)cn1,43
3,O=C(Nc1cccc(-c2nn3ccccc3c2-c2ccnc(Nc3cccc(F)c3)n2)c1)c1c(F)ccc(F)c1Cl [GSK357952],60
4,Cc1ccc(C)c(NC(=O)NC2CCN(c3ccnc(Nc4ccc(F)cc4)n3)C2)c1 (stereo not shown) [GSK1379720],2
5,O=C(Nc1n[nH]c2cc(-c3ccoc3)ccc12)C1CC1 [SB-738481],0
6,COc1cccc(C(=O)Nc2cccc(Oc3ccc4nc(NC(=O)C5CC5)cn4n3)c2)c1,9
7,Cc1ccc(S(=O)(=O)Nc2ccc(Nc3nccc(Nc4cccc5[nH]ncc45)n3)cc2)cc1 [GSK581271],9
8,CN(C)Cc1ccc(-c2ccc3c(Nc4ccc(Oc5ccccn5)cc4)ccnc3c2)o1 [GW567148],49
9,Nc1ncc(-c2ccc3nccc(-c4ccncc4)c3c2)cc1S(=O)(=O)N1CCOCC1 [GSK1627798],9
10,CC(=O)Nc1nc2cnc(Nc3cc(NC(=O)c4cccc(C5(C#N)CC5)c4Cl)ccc3C)nc2s1,0
11,Cl.Cl.NCC(NC(=O)c1cc(-c2ccccc2)c(-c2ccnc3[nH]ccc23)s1)c1ccccc1 (stereo not shown) [GSK1321561],11
12,COc1cccc(C2=C(Nc3ccc(Cl)c(C(=O)O)c3)C(=O)NC2=O)c1 [SB-390769],0
13,O=c1[nH]cc(-c2ccc(N3CCOCC3)cc2)c2sc(-c3cn[nH]c3)cc12 [GSK2276055],0
14,Cn1cc(-c2ccc3c(c2)CCN3C(=O)Cc2cccc(F)c2)c2c(N)ncnc21 [GSK2603358],8
15,CN1CCN(CCCNc2nccc(-c3c(-c4ccc(F)cc4)nn4cc(C(F)(F)F)ccc34)n2)CC1 [GW621581],0
16,Cc1ccc(C(=O)Nc2ccc(Nc3ccnc4cc(-c5nccs5)ccc34)cc2O)cc1.Cl [GW494702],0
17,CC(C)(C)c1ccc2nccc(Nc3cccc(O)c3)c2c1 [GW856795],12
18,Nc1n[nH]c2cnc(-c3ccccc3)cc12 [SB-642124],68
19,CCc1ccc(-c2ccc3c(c2)-c2c(cnn2C)S(=O)(=O)N3C)cc1,0

row,Compound,%Inh [%]
1,O=C(Nc1n[nH]c2nc(-c3ccc(O)cc3)ccc12)C1CC1 [SB-710363],0
2,CC(=O)N1CCN(c2ccc(Nc3nccc(-c4sc(C(C)C)nc4-c4cccc(NS(=O)(=O)c5cccc(Cl)c5)c4)n3)cn2)CC1 [GSK1660437],21
3,c1ccc(-c2n[nH]cc2Nc2ccnc3ccccc23)nc1 [GW694077],0
4,Oc1cc(Nc2ccnc3cc(I)ccc23)ccc1F [GW552771],12
5,COc1ccc(Nc2nccc(N3CCC(NC(=O)Nc4cccc(OC)c4)C3)n2)cc1 (stereo not shown) [GSK1379742],1
6,COc1cc(Nc2nccc(-c3c(-c4cccc(NC(=O)c5c(F)cccc5F)c4)nn4ccccc34)n2)cc(OC)c1OC [GSK323521],21
7,c1ccc(-c2cnc3nccnn23)cc1 [AH20685],0
8,C[C@@H](Oc1cc(-n2cnc3cc(-c4ccnc(NCCS(C)(=O)=O)c4)ccc32)sc1C(N)=O)c1ccccc1Cl [GSK907232],4
9,COc1cc(Nc2ncc3c(C)nc(-c4cc5ccccc5[nH]4)n3n2)cc(OC)c1OC [GW869516],0
10,Cl.c1ccc(-c2ccc3c(Nc4ccc5[nH]ncc5c4)ccnc3c2)nc1 [GW440137],0
11,Cl.c1ccc(-c2ccc3c(Nc4ccc5[nH]ccc5c4)ccnc3c2)nc1 [GW440138],0
12,Cl.NC(=O)c1cccc(Nc2nccc(Nc3ccc(Oc4c(Cl)cccc4Cl)c(Cl)c3)n2)c1 [GW659009],0
13,O=C(Nc1ccccc1F)NC1CCN(c2ccnc(Nc3ccc(F)cc3)n2)CC1 [GSK1379800],0
14,COc1ccc(-c2coc3ccc(-c4nnc(SCc5ccc(OC)c(C(F)(F)F)c5)o4)cc23)cc1,18
15,Clc1ccc(-c2nn3ncccc3c2-c2ccnc(Nc3ccc4c(c3)OCCO4)n2)cc1 [GW829116],0
16,CC(C)c1nc(-c2cccc(NS(=O)(=O)c3c(F)cccc3F)c2F)c(-c2ccnc(Nc3ccc(N4CCOCC4)nc3)n2)s1 [GSK2008607],85
17,C[C@@H]1CC[C@@H](C(=O)Nc2ccccc2)CN1c1cc(-c2ccc3c(N)n[nH]c3c2)nc(N)n1 [GSK2286062],0
18,COc1ccc(CNC(=O)NC2CCN(c3ccnc(Nc4ccc(F)cc4)n3)CC2)cc1 [GSK1379788],0
